Measured values published in PubChem BioAssay (NCATS).
Inconclusive results are not listed. Active and inactive are the calls of the source. Calls come from the whole dose curve; as a rule, active = well fitted cell-killing curve with a large enough effect; inconclusive = small, poorly fitted or top-dose-only effect; inactive = no such curve, though single readings can be large or run the other way. Residues, ends and D or L forms follow the SMILES beside them. *: point of attachment. Cbz = O=C(OCc1ccccc1)*

Experiment: qHTS of pediatric cancer cell lines to identify multiple opportunities for drug repurposing: Primary screen for A673 cells (AID 1347092); note: nearly all actives have a fitted effect of over 45% in size
Conditions: A673 Ewing sarcoma viability, CellTiter-Glo ATP luminescence, 48 h; series mostly up to 46 µM
Description: Drug repurposing or repositioning has been offered as a strategy for drug development in oncology programs. This approach has special potential for childhood cancers and other rare or orphan diseases, where the expected return on new drug development has been a disincentive to pharmaceuticals. […] In this project we exploit the poly-pharmacology of drugs to discover new indications via phenotypic screening of a panel of 19 well-characterized cell lines derived from solid tumors seen in children and adolescents. The goal is to identify approved drugs with previously unrecognized anticancer properties that has the potential to reveal new mechanisms and biological processes involved in carcinogenesis or drug resistance. We employed a titration-based paradigm (quantitative high-throughput screening or qHTS), where all compounds were tested at multiple concentrations for their effect on cell viability. Concentration-response curves (CRCs) were derived directly from the primary screen, and both potency and efficacy values were used to identify compounds with robust bioactivity profiles. We screened the NIH Chemical Genomics Center (NCGC) Pharmaceutical Collection (NPC) and Mechanism Interrogation Plate (MIPE) small molecule collections of approved and investigational compounds against these cell lines; and measured metabolically active cells after 48 hours of compound treatment as a proxy for cell viability. […] Assay Submitter: Nathalia J. Martinez, National Center for Advancing Translational Sciences, National Institutes of Health, Rockville, MD, USA; email: natalia.martinez@nih.gov. Shen, M et al. Quantitative high-throughput phenotypic screening of pediatric cancer cell lines identifies multiple opportunities for drug repurposing. Oncotarget 2017 Dec 19;9(4):4758-4772. PMID 29435139.
The cells were obtained from University of North Carolina (UNC), Pediatric Preclinical Testing Program (PPT), and Coriell Institute (CI). qHTS cell viability assay: Cells were assayed in growth media at a density of 500-1,000 cells/well. Five microliters of cells were dispensed into 1,536-well, white, solid-bottom, TC-treated plates (Greiner Bio One) using a multidrop dispenser and incubated at 37 degrees C, 5% CO2, under a humidified atmosphere for 5 hours. Twenty-three nanoliters of compounds and controls (neutral control DMSO or positive control bortezomib at final concentration of 2.3 uM) were subsequently transferred by Kalypsys pintool. For primary screens, the MIPE collection was tested at 11-point dilutions (final concentrations range from 0.78 nM to 46 µM) and the NPC collection at 8-point dilutions (final concentrations range from 0.59 nM to 46 µM). Compounds tested in follow-up screens were assayed at 11-point dilutions. Cells were incubated for 48 hours, followed by addition of 3 uL of CellTiter-Glo (Promega). After a 15min incubation at room temperature, samples were analyzed for luminescence intensity using a ViewLux High-throughput CCD imager equipped with clear filters.
Potency is the fitted concentration of half-maximal effect.

Compound | Potency
Cc1cc(O)c2c(c1)C(=O)c1cccc(O)c1C2=O | inactive
Nc1ncn([C@@H]2O[C@H](CO)[C@@H](O)[C@@H]2O)c(=O)n1 | 4.69 µM (active)
CCCc1nc(C(C)(C)O)c(C(=O)O)n1Cc1ccc(-c2ccccc2-c2nn[nH]n2)cc1 | inactive
CC(C)c1cnn2c(NCc3ccccc3)cc(NCCCCCCN)nc12 | 5.9 µM (active)
C=CC(=O)N1CCc2ccc(-n3c(=O)ccc4cnc5ccc(-c6cnn(C)c6)cc5c43)cc21 | 5.9 µM (active)
COc1cc2c(Nc3ccc(Cl)c(Cl)c3F)ncnc2cc1OCC1C[C@@H]2CN(C)C[C@H]2C1 | 0.935 µM (active)
CCNC(=O)c1cc2c(-c3cc(OCCN4CCCC4)c(Cl)cc3Cl)nc(N)nc2s1 | 1.18 µM (active)
O=C(NNC(=O)c1ccc(CNS(=O)(=O)c2ccc(F)c(Cl)c2)cc1)c1ccccc1 | inactive
COc1cc2ncnc(Nc3cccc(Br)c3)c2cc1OC | 0.0059 µM (active)
C#Cc1cccc(Nc2ncnc3cc(OCCOC)c(OCCO)cc23)c1 | 0.187 µM (active)
N#Cc1c(NC(=O)c2cccc3ccccc23)sc2c1CCCC2 | 0.235 µM (active)
CC(=O)O[C@H]1C[C@@H]2CC[C@H]3[C@H]4C[C@H]([N+]5(C)CCCCC5)[C@@H](OC(C)=O)[C@@]4(C)CC[C@@H]3[C@@]2(C)C[C@H]1[N+]1(C)CCCCC1 | inactive
CC(C)Oc1ccc(C(=O)N[C@H](CNC(=O)CN(C)C)Cc2ccc(-c3cn4cccc([C@H](C)O)c4n3)cc2)cc1Cl | 0.148 µM (active)
CC(C)C[C@@H](C=O)NC(=O)[C@H](CC(C)C)NC(=O)[C@H](CC(C)C)NC(=O)OCc1ccccc1 (Cbz-Leu-Leu-Leu-aldehyde) | 0.235 µM (active)
CC1(C)CC(O)CC(C)(C)N1[O] | inactive
NC(=O)Nc1sc(-c2ccc(F)cc2)cc1C(N)=O | 0.59 µM (active)
CC(C)C[C@H](NC(=O)CNC(=O)c1cc(Cl)ccc1Cl)B1OC(=O)CC(CC(=O)O)(C(=O)O)O1 (stereo not given in full) | 0.0118 µM (active)
COc1cc(C(C)C)c(Oc2cnc(NC(CO)CO)nc2N)cc1I | 0.372 µM (active)
CCOC(=O)N1CCN([N+]([O-])=NOc2ccc([N+](=O)[O-])cc2C#N)CC1 | 1.18 µM (active)
O=C(NCc1ccccc1)[C@H](Cc1ccccc1)NC(=O)[C@@H]1O[C@@H]1C(=O)NCCc1ccc(O)cc1 | 1.18 µM (active)

Compound | Potency
C=C1C(=O)O[C@H]2[C@@H]1CCC(C)=CCC[C@@]1(C)O[C@@H]21 | 7.43 µM (active)
C=CC(=O)Nc1cccc(Nc2nc(NC3CCC(N(C)C)CC3)nc3c2ncn3C(C)C)c1 (stereo not given) | 0.0118 µM (active)
NC(=O)Nc1cc(-c2ccc(CN3CCOCC3)cc2)sc1C(N)=O | 5.9 µM (active)
Nc1nc(N)c2nc(-c3cccc(O)c3)c(-c3cccc(O)c3)nc2n1 | 2.35 µM (active)
C[C@@H]1[C@H](C)CC[C@]2(C(=O)O)CC[C@]3(C)C(=CC[C@@H]4[C@@]5(C)C[C@@H](O)[C@H](O)[C@@](C)(CO)[C@H]5CC[C@]43C)[C@@H]12 | inactive
Cn1cc(CNCC2CCN(c3ncc(C(=O)NO)cn3)CC2)c2ccccc21 | 0.0743 µM (active)
CCS(=O)(=O)Nc1ccc2[nH]c(O)c(C(=Nc3ccc(CN4CCCCC4)cc3)c3ccccc3)c2c1 | 0.59 µM (active)
Nc1nc2c(c(=O)[nH]1)N(C=O)[C@H](CNc1ccc(C(=O)N[C@@H](CCC(=O)O)C(=O)O)cc1)CN2 | 7.43 µM (active)
C[C@@H](NCc1cc2ccccc2[nH]1)c1cccc2ccccc12 | inactive
CN(C)CC(=O)N1CCC(c2ccc(NC(=O)c3ncc(C#N)[nH]3)c(C3=CCCCC3)c2)CC1 | 18.7 µM (active)
C[C@H]1[C@@H](OC(=O)CCC(=O)O)O[C@@H]2O[C@@]3(C)CC[C@@H]4[C@H](C)CC[C@@H]1[C@@]24OO3 | 5.9 µM (active)
NC[C@H]1O[C@H](O[C@H]2[C@@H](O)[C@@H](O[C@H]3O[C@H](CO)[C@@H](O)[C@H](N)[C@@H]3O)[C@H](N)C[C@@H]2N)[C@H](N)C[C@H]1O | inactive
c1cncc(CN2CCC(n3ncc4c(N5CCOCC5)nc(-c5ccc6[nH]ccc6c5)nc43)CC2)c1 | 11.8 µM (active)
CCN(CC)Cc1ccc2cc(COC(=O)Nc3ccc(C(=O)NO)cc3)ccc2c1 | 1.48 µM (active)
CN[C@H]1[C@@H](O)[C@@H]2O[C@@H]3O[C@H](C)CC(=O)[C@]3(O)O[C@@H]2[C@@H](NC)[C@H]1O | 0.0743 µM (active)
O=C1NC(O)CCN1[C@@H]1O[C@H](CO)[C@H](O)[C@H]1O (stereo not given in full) | inactive
COc1ccc([C@@H]2CNC(=O)C2)cc1OC1CCCC1 | 0.743 µM (active)
Cc1noc(-c2ccc(CSCCC(=O)O)cc2)c1NC(=O)OC(C)c1ccccc1Cl (stereo not given) | inactive
CC[C@H](CC[C@@H](C)[C@H]1CC[C@H]2[C@@H]3CC=C4C[C@@H](O)CC[C@]4(C)[C@@H]3CC[C@]12C)C(C)C | inactive
C=CC[C@@H]1C=C(C)C[C@H](C)C[C@H](OC)[C@H]2O[C@@](O)(C(=O)C(=O)N3CCCC[C@H]3C(=O)O[C@H](C(C)=C[C@@H]3CC[C@H](O)[C@H](OC)C3)[C@@H](C)[C@@H](O)CC1=O)[C@@H](C)C[C@@H]2OC | inactive
